{"source": "PubChem BioAssay (EPA / NIEHS)", "key": {"[1]": {"experiment": "CCTE_Mundy_HCI_Cortical_Synap_Neur_Matur_NeuriteLength: CCTE's Synaptogenesis and Neurite Maturation Assay in rat cortical cells for Neurite Length, Mundy Lab (AID 2284214)", "how_it_was_run": "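Rat primary cortical cultures, AraC added DIV 5, dosed DIV 7 through DIV 12 […]. Fixed, MAP2/synaptophysin immunostained with Hoechst; neurite length by high-content imaging, fitted in positive direction versus DMSO.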"}, "[2]": {"experiment": "CCTE_Mundy_HCI_Cortical_Synap_Neur_Matur_SynapseCount: CCTE's Synaptogenesis and Neurite Maturation Assay in rat cortical cells for Synapse Count, Mundy Lab (AID 2284218)", "how_it_was_run": "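Rat primary cortical cultures, AraC at DIV 5, chemical dosing DIV 7 to DIV 12 (288.33 h). Fixed cells stained for MAP2, synaptophysin and Hoechst; synapses per neuron counted by high-content imaging, loss of signal versus DMSO.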"}, "[3]": {"experiment": "CCTE_Mundy_HCI_Cortical_Synap_Neur_Matur_NeuriteCount: CCTE's Synaptogenesis and Neurite Maturation Assay in rat cortical cells for Neurite Count, Mundy Lab (AID 2284222)", "how_it_was_run": "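In this multiplexed morphology readout, rat primary cortical neurons are fixed at DIV 12 following dosing at DIV 7 and stained for MAP2, synaptophysin and nuclei. High-content image analysis yields neurite count.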"}, "[4]": {"experiment": "CCTE_Mundy_HCI_Cortical_Synap_Neur_Matur_CellBodySpotCount: CCTE's Synaptogenesis and Neurite Maturation Assay in rat cortical cells for Cell Body Spot Count, Mundy Lab (AID 2284223)", "how_it_was_run": "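Rat cortical neurons; AraC @ DIV 5; dose + media change DIV 7; fix DIV 12; anti-MAP2/anti-synaptophysin IF, Hoechst; HCI count of soma synaptophysin puncta/neuron; DMSO = negative control.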"}, "[5]": {"experiment": "CCTE_Mundy_HCI_hNP1_Pro_ResponderAvgInten: CCTE's Proliferation Assay in human neuroprogenitor cells, Mundy Lab (AID 2284224; active means hit-call score of the fitted dose curve at least 0.9, where 1 is the maximum)", "how_it_was_run": "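Proliferation was scored as BrdU labelling intensity in human neural progenitors derived from WA09 embryonic cells, measured 26.25 hours after chemical dosing. Activity was fitted relative to DMSO.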"}, "[6]": {"experiment": "UKN2_HCS_IMR90_cell_viability: Viability Assessment in the University of Konstanz (UKN) Leist Lab Neural Crest Cell Migration Assay in human induced IMR90 Pluripotent Stem Cells (UKN2) (AID 2284233)", "how_it_was_run": "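Human IMR90-derived neural crest cells were allowed to migrate for 24 h into a cell-free zone, then exposed to test chemicals for 24 h. Calcein-AM and Hoechst staining with high-content imaging gave viability, analysed against DMSO baseline.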"}, "[7]": {"experiment": "CCTE_Mundy_HCI_Cortical_NOG_NeuronCount: CCTE's Neurite Outgrowth Assay in rat cortical cells for Neuron Count, Mundy Lab (AID 2284236; active means hit-call score of the fitted dose curve at least 0.9, where 1 is the maximum;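 further: cells exposed to compound for about 48 hours before fixation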)", "how_it_was_run": "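Read-out: neuron number by high-content imaging of betaIII-tubulin (Alexa Fluor-488) and Hoechst-labelled rat primary cortical cells.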"}, "[8]": {"experiment": "CCTE_Mundy_HCI_Cortical_NOG_BPCount: CCTE's Neurite Outgrowth Assay in rat cortical cells for Branch Point Count, Mundy Lab (AID 2284237);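 further: branch points counted about two days after chemical exposure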", "how_it_was_run": "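Measured 50.33 h after dosing, this morphology endpoint uses rat primary cortical cultures labelled for betaIII-tubulin. Branch points are quantified by high-content imaging, with DMSO as negative control and baseline.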"}, "[9]": {"experiment": "CCTE_Mundy_HCI_hNP1_Casp3_7: CCTE's Caspase-Glo 3/7 Assay in human neuroprogenitor cells for Apoptosis, Mundy Lab (AID 2284240)", "how_it_was_run": "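Apoptosis is scored by activated caspase-3/7 luminescence in WA09-derived neural progenitor cells, measured 26.5 h after chemical dosing. Values represent gain of signal relative to DMSO vehicle.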"}, "[10]": {"experiment": "CCTE_Mundy_HCI_hNP1_CellTiter: CCTE's Cell Titer-Glo 2 Assay in human neuroprogenitor cells for Viability, Mundy Lab (AID 2284241; active means hit-call score of the fitted dose curve at least 0.9, where 1 is the maximum)", "how_it_was_run": "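Human neural progenitor cells (hNP1, WA09-derived) were plated on poly-L-ornithine/laminin and grown 40 to 44 hours at 37 °C, 5% CO2 before chemical addition. Twenty-four hours later, ATP was measured by CellTiter-Glo luminescence; loss of signal versus DMSO indicates reduced viability.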"}, "[11]": {"experiment": "CCTE_Mundy_HCI_Cortical_Synap_Neur_Matur_NeuronCount: CCTE's Synaptogenesis and Neurite Maturation Assay in rat cortical cells for Neuron Count, Mundy Lab (AID 2284242; active means hit-call score of the fitted dose curve at least 0.9, where 1 is the maximum)", "how_it_was_run": "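Rat primary cortical cells, AraC added at DIV 5, dosed with media change from DIV 7 to DIV 12. Fixed, Hoechst-stained and immunolabelled for MAP2 and synaptophysin; neuron number counted by high-content imaging, loss fitted versus DMSO.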"}, "[12]": {"experiment": "IUF_NPC2c_oligodendrocyte_migration_120hr: Leibniz Research Institute for Environmental Medicine (IUF) 120-hour Neural Progenitor Cell Migration Assay for Oligodendrocyte Migration (NPC2c) (AID 2284297)", "how_it_was_run": "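Read-out is the mean distance of O4-positive oligodendrocytes from the sphere core edge at 120 h, normalized to radial glia migration and fitted in the gain direction against DMSO. Spheres of primary human neural progenitors differentiated on laminin under continuous compound exposure.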"}, "[13]": {"experiment": "IUF_NPC2a_radial_glia_migration_120hr: Leibniz Research Institute for Environmental Medicine (IUF) 120-hour Neural Progenitor Cell Migration Assay for Radial Glia Migration (NPC2a) (AID 2284298)", "how_it_was_run": "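Readout: distance in um from sphere core edge to migration-area edge, derived from Hoechst nuclei density with a threshold-defined polynomial boundary. Spheres: hNPC, GW 16-19, 0.3 mm, on PDL/laminin; exposure 5 days; DMSO is baseline.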"}, "[14]": {"experiment": "IUF_NPC2b_neuronal_migration_120hr: Leibniz Research Institute for Environmental Medicine (IUF) 120-hour Neural Progenitor Cell Migration Assay for Neuron Migration (NPC2b) (AID 2284300)", "how_it_was_run": "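Read-out is mean distance from sphere edge to each TUBB3-positive neuron at 120 h, expressed relative to radial glia migration distance and to DMSO baseline. Single 0.3 mm human NPC spheres differentiated on laminin under continuous compound exposure.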"}, "[15]": {"experiment": "IUF_NPC3_neuronal_differentiation_120hr: Leibniz Research Institute for Environmental Medicine (IUF) 120-hour Neuronal Differentiation Assay (NPC3) (AID 2284301)", "how_it_was_run": "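Single 0.3 mm neurospheres from human fetal cortex were plated in differentiation medium containing test compound. Medium was half-replaced on day 3. After 120 h cells were fixed, immunostained and imaged, and neuronal fraction was scored against DMSO control.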"}, "[16]": {"experiment": "IUF_NPC4_neurite_length_120hr: Leibniz Research Institute for Environmental Medicine (IUF) 120-hour Neuronal Morphology Assay for Neurite Length (NPC4) (AID 2284302)", "how_it_was_run": "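Read-out is mean neurite length in µm of TUBB3-positive neurons, skeletonized from high-content fluorescence images after 120 h. Single 0.3 mm primary human neural progenitor spheres differentiated on poly-D-lysine/laminin under continuous compound exposure; DMSO was baseline.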"}, "[17]": {"experiment": "IUF_NPC5_oligodendrocyte_differentiation_120hr: Leibniz Research Institute for Environmental Medicine (IUF) 120-hour Oligodendrocyte Differentiation Assay (NPC5) (AID 2284304; active means hit-call score of the fitted dose curve at least 0.9, where 1 is the maximum;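 further: share of O4-positive cells among Hoechst nuclei found by CNN image analysis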)", "how_it_was_run": "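Oligodendrocyte differentiation was scored after 120 h as the O4-positive share of Hoechst-stained nuclei across the neurosphere migration area, using a trained convolutional neural network on high-content fluorescence images. Human fetal neural progenitor spheres were dosed from day 0, normalised to DMSO.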"}, "[18]": {"experiment": "IUF_NPC4_neurite_area_120hr: Leibniz Research Institute for Environmental Medicine (IUF) 120-hour Neuronal Morphology Assay for Neurite Area (NPC4) (AID 2284305; active means hit-call score of the fitted dose curve at least 0.9, where 1 is the maximum)", "how_it_was_run": "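Neurite area is read out as the mean pixel area, excluding nuclei, of skeletonized TUBB3-positive neurons imaged after 120 h. Primary human neural progenitor spheres differentiated on poly-D-lysine/laminin with compound present from day 0. Activity was referenced to DMSO controls.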"}, "[19]": {"experiment": "IUF_NPC2-5_cytotoxicity_72hr: Cytotoxicity Assessment at 72 hours in the Leibniz Research Institute for Environmental Medicine (IUF) Neural Progenitor Cell Migration and Differentiation Assay for Cytotoxicity (NPC2-5) (AID 2284306; active means hit-call score of the fitted dose curve at least 0.9, where 1 is the maximum;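 further: LDH release into supernatant measured by resorufin fluorescence marking membrane damage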)", "how_it_was_run": "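Membrane integrity loss was scored from fluorescence (RFU) of resorufin generated by LDH in culture supernatant, 72 h after dosing. Differentiating human progenitor spheres received seven serial compound concentrations alongside a solvent control.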"}, "[20]": {"experiment": "IUF_NPC2-5_cytotoxicity_120hr: Cytotoxicity Assessment at 120 hours in the Leibniz Research Institute for Environmental Medicine (IUF) Neural Progenitor Cell Migration and Differentiation Assay (NPC2-5) (AID 2284307; active means hit-call score of the fitted dose curve at least 0.9, where 1 is the maximum)", "how_it_was_run": "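Sphere plating starts differentiation and exposure together at day 0. Compound solution is half-replaced on day 3. At 120 h, medium supernatant is taken for an LDH membrane-integrity read based on resazurin reduction to resorufin fluorescence.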"}, "[21]": {"experiment": "IUF_NPC2-5_cell_number_120hr: Cell Number Assessment at 120 hours in the Leibniz Research Institute for Environmental Medicine (IUF) Neural Progenitor Cell Migration and Differentiation Assay (NPC2-5) (AID 2284308)", "how_it_was_run": "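hNPC spheres, one per well, PDL/laminin, N2 medium, 37C, 5% CO2. Dosing day 0 → half-medium change with fresh compound day 3 → fix 120 h. Readout: Hoechst+ nuclei count, migration area; 7 concentrations plus solvent control.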"}, "[22]": {"experiment": "IUF_NPC2-5_viability_120hr: Viability Assessment at 120 hours in the Leibniz Research Institute for Environmental Medicine (IUF) Neural Progenitor Cell Migration and Differentiation Assay (NPC2-5) (AID 2284312)", "how_it_was_run": "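Alamar blue resorufin fluorescence read after 5 days of differentiation, with compound present from day 0 and replenished at day 3. Primary hNPC spheres on laminin-coated plates, 37C; seven concentrations plus solvent control, fitted against DMSO.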"}, "[23]": {"experiment": "CCTE_Mundy_HCI_iCellGluta_NOG_NeuriteLength: CCTE's Neurite Outgrowth Assay in iCellGluta cells for Neurite Length, Mundy Lab (AID 2284318; active means hit-call score of the fitted dose curve at least 0.9, where 1 is the maximum)", "how_it_was_run": "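Automated high-content imaging of betaIII-tubulin (Alexa Fluor-488) and Hoechst-stained cells gave neurite length, normalized to the DMSO baseline.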"}, "[24]": {"experiment": "IUF_NPC1_cytotoxicity_72hr: Cytotoxicity Assessment at 72 hours in the Leibniz Research Institute for Environmental Medicine (IUF) Neural Progenitor Cell Proliferation Assay (NPC1) (AID 2284332; active means hit-call score of the fitted dose curve at least 0.9, where 1 is the maximum;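 further: rising LDH signal means more cytotoxicity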)", "how_it_was_run": "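Human fetal neural progenitor spheres (0.3 mm) in EGF/FGF proliferation medium, 37C, exposed 72 h without renewal. LDH release in supernatant read by resorufin fluorescence; gain of signal scored relative to dynamic range.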"}, "[25]": {"experiment": "CCTE_Mundy_HCI_iCellGluta_NOG_NeuriteCount: CCTE's Neurite Outgrowth Assay in iCellGluta cells for Neurite Count, Mundy Lab (AID 2284342; active means hit-call score of the fitted dose curve at least 0.9, where 1 is the maximum;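 further: chemical exposure about 48 hours starting 2 hours after plating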)"}}, "note": "Results filed as inconclusive are left out. Calls of active or inactive are those of the source. How the source made its calls, unless noted: active means hit-call score of the fitted dose curve at least 0.9, where 1 is the maximum; inactive means score below 0.9."}
{"smiles": "Cn1nc(C(F)(F)F)c(CS(=O)(=O)C2=NOC(C)(C)C2)c1OC(F)F", "values": [{"measurement": "AC50", "setting": "[1]", "result": "28 µM (active)"}, {"measurement": "outcome", "setting": "[2]", "result": "inactive"}, {"measurement": "outcome", "setting": "[3]", "result": "inactive"}, {"measurement": "outcome", "setting": "[4]", "result": "inactive"}, {"measurement": "outcome", "setting": "[5]", "result": "inactive"}, {"measurement": "outcome", "setting": "[6]", "result": "inactive"}, {"measurement": "outcome", "setting": "[7]", "result": "inactive"}, {"measurement": "AC50", "setting": "[8]", "result": "77.1 µM (active)"}, {"measurement": "outcome", "setting": "[9]", "result": "inactive"}, {"measurement": "outcome", "setting": "[10]", "result": "inactive"}, {"measurement": "AC50", "setting": "[11]", "result": "31.3 µM (active)"}, {"measurement": "outcome", "setting": "[12]", "result": "inactive"}, {"measurement": "AC50", "setting": "[13]", "result": "33.8 µM (active)"}, {"measurement": "outcome", "setting": "[14]", "result": "inactive"}, {"measurement": "AC50", "setting": "[15]", "result": "9.95 µM (active)"}, {"measurement": "AC50", "setting": "[16]", "result": "42.3 µM (active)"}, {"measurement": "outcome", "setting": "[17]", "result": "inactive"}, {"measurement": "AC50", "setting": "[18]", "result": "50.1 µM (active)"}, {"measurement": "outcome", "setting": "[19]", "result": "inactive"}, {"measurement": "outcome", "setting": "[20]", "result": "inactive"}, {"measurement": "outcome", "setting": "[21]", "result": "inactive"}, {"measurement": "outcome", "setting": "[22]", "result": "inactive"}, {"measurement": "AC50", "setting": "[23]", "result": "50 µM (active)"}, {"measurement": "outcome", "setting": "[24]", "result": "inactive"}, {"measurement": "outcome", "setting": "[25]", "result": "inactive"}]}
